Test results reported in PubChem BioAssay (Tox21).
Records with an inconclusive call do not appear. Activity calls are given as the source filed them. Unless noted, calls follow the shape of the dose curve; as a rule, active = well fitted curve in the direction sought with a large enough effect in the repeat runs; inconclusive = weak or mixed curves; inactive = no such curve, though single readings can be large; an effect the other way counts as inactive or inconclusive.

Experiments:
[1] = qHTS assay to identify small molecule antagonists of the thyroid receptor (TR) signaling pathway - cell viability counter screen (AID 743064); also: nearly all actives have a fitted effect of over 50% in size
Procedure, shortened: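 Rat GH3 pituitary tumor cells stably expressing two TR response elements driving luciferase were plated, rested 4 h, then dosed with library compounds and T3 (1 nM final). After 23.5 h at 37 °C, CellTiter-Fluor was added for 30 min and fluorescence recorded.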

[2] = qHTS assay to identify small molecule antagonists of the thyroid receptor (TR) signaling pathway (AID 743065); also: series mostly up to about 70 µM; nearly all actives have a fitted effect of over 55% in size
Procedure, shortened: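 GH3.TRE-Luc rat pituitary cells carrying two TR response elements driving luciferase were plated for 4 h, given compound plus 1 nM T3 (final), and incubated 23.5 h at 37 C. ONE-Glo luminescence measured reporter inhibition; CellTiter-Fluor fluorescence tracked cytotoxicity.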

[3] = test system: thyroid hormone receptor (rat, GH3 cells); assay: qHTS assay to identify small molecule agonists of the thyroid receptor (TR) signaling pathway (AID 743066; calls by dose curve)
[4] = target: Estrogen receptor (Homo sapiens) (UniProt P03372); assay: qHTS assay to identify small molecule antagonists of the estrogen receptor alpha (ER-alpha) signaling pathway (AID 743069; active = well fitted curve in the direction sought with a large enough effect in the signal ratio in the repeat runs, not every such curve was filed as active; the % refers to the signal ratio)
Procedure, shortened: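 A 17beta-estradiol challenge was applied right after compound transfer to ER-alpha-UAS-bla HEK293 cells previously kept in charcoal-stripped serum. Plates stood 18 hr at 37C and 5% CO2; fluorescence was read following 2 hr FRET substrate loading at room temperature.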

[5] = qHTS assay to identify small molecule antagonists of the estrogen receptor alpha (ER-alpha) signaling pathway - cell viability counter screen (AID 743074; calls by dose curve;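 also: HEK293 cells carrying ER-alpha-UAS-bla reporter stimulated with 17beta-estradiol; nearly all actives have a fitted effect of over 45% in size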)
[6] = target: Estrogen receptor (Homo sapiens) (UniProt P03372); assay: qHTS assay to identify small molecule agonists of the estrogen receptor alpha (ER-alpha) signaling pathway (AID 743075; calls by dose curve;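 also: HEK293 GripTite cells with ER-alpha and UAS-driven beta-lactamase reporter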)
[7] = target: Estrogen receptor (Homo sapiens) (UniProt P03372); assay: qHTS assay to identify small molecule agonists of the estrogen receptor alpha (ER-alpha) signaling pathway using the BG1 cell line (AID 743079); also: nearly all actives have a fitted effect of over 20% in size; also: potency is read from the fitted curve at half-maximal effect
[8] = qHTS assay to identify small molecule antagonists of the estrogen receptor alpha (ER-alpha) signaling pathway using the BG1 cell line (AID 743080; calls by dose curve;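 also: BG1 cells stimulated with 17beta-estradiol alongside compound; series mostly up to about 70 µM; nearly all actives have a fitted effect of over 25% in size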)
Procedure, shortened: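 Quantitative HTS on the Tox21 10K library: BG1 cells with endogenous ER-alpha and ERE-luciferase reporter, 17beta-estradiol stimulation, 21.5 h compound exposure, luminescence endpoint with parallel fluorescence cytotoxicity counter-read.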

[9] = qHTS assay to identify small molecule antagonists of the estrogen receptor alpha (ER-alpha) signaling pathway using the BG1 cell line - cell viability counter screen (AID 743081);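 also: compound given together with 17beta-estradiol as the ER stimulus; series mostly up to about 70 µM; nearly all actives have a fitted effect of over 45% in size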
Aromatase (Homo sapiens) = Aromatase (Homo sapiens) (UniProt P11511); assay: qHTS assay to identify aromatase inhibitors (AID 743083); also: series mostly up to about 70 µM; nearly all actives have a fitted effect of over 55% in size

Measured: Potency

Sequence of Aromatase (Homo sapiens) (P11511 whole entry, looked up): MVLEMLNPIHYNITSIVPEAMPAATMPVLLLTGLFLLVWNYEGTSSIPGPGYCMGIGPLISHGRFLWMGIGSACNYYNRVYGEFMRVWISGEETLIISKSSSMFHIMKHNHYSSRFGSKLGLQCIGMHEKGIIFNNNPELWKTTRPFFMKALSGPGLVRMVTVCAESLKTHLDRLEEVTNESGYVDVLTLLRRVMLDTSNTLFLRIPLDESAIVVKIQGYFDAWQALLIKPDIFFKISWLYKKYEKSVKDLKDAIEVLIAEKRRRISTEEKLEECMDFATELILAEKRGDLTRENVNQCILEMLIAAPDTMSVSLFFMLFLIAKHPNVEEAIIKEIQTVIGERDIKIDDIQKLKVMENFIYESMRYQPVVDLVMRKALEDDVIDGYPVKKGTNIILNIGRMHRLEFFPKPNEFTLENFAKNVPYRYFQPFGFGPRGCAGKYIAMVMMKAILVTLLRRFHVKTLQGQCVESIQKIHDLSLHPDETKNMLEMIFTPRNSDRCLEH
Sequence of Estrogen receptor (Homo sapiens) (P03372 whole entry, looked up): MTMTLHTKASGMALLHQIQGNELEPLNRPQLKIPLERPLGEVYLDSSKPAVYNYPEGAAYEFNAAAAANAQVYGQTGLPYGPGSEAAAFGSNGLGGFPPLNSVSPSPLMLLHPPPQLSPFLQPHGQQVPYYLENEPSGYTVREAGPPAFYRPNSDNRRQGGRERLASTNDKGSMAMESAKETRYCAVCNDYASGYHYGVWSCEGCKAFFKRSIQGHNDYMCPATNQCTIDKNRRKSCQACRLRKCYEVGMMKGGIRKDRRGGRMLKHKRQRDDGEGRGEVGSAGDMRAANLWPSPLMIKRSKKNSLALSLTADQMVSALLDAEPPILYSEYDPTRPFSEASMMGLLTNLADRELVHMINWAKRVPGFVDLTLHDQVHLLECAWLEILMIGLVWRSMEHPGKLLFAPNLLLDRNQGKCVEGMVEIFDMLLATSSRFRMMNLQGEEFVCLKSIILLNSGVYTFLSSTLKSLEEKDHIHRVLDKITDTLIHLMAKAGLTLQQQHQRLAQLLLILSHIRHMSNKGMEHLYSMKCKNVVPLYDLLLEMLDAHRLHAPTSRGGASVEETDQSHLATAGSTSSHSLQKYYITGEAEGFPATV

O=Cc1ccccc1[N+](=O)[O-]
inactive: all assays above

NCC[C@H](O)C(=O)N[C@@H]1C[C@H](N)[C@@H](O[C@H]2O[C@H](CN)[C@@H](O)[C@H](O)[C@H]2O)[C@H](O)[C@H]1O[C@H]1O[C@H](CO)[C@@H](O)[C@H](N)[C@H]1O
active: [7] 23.7 µM
inactive: all other assays above

Fc1ccccc1-c1ccccc1
inactive: all assays above

CC(C)c1cccc(O)c1
inactive: all assays above

CC12CCC(CC1=O)C2(C)C (stereo not drawn)
inactive: all assays above

CC/C=C\CCCCO
inactive: all assays above

C=CCOCC(O)CS(=O)(=O)O (stereo not drawn)
inactive: all assays above

O=C(O)c1ccc[n+]([O-])c1
inactive: all assays above

CCCCCCCCCCCl
inactive: all assays above

NC(=O)Nc1nc2ccccc2[nH]1
inactive: all assays above

C1CCCCCCCCCCC1
inactive: all assays above

C=C(C)C1CC=C(C)C(O)C1 (stereo not drawn)
inactive: all assays above

CCCc1ccc(N)cc1
not listed: [8]
inactive: all other assays above

CO[Si](CCCNCCC[Si](OC)(OC)OC)(OC)OC
not listed: [8]
inactive: all other assays above

O=C(O)c1cccc(C(=O)O)n1
inactive: all assays above

NC(=O)c1ncn([C@@H]2O[C@H](CO)[C@@H](O)[C@H]2O)c1N
not listed: [8]
inactive: all other assays above

CC(C)CCCCCCN
inactive: all assays above

CC/C=C\C#N
inactive: all assays above

CCOC(=O)Nc1ccc2c(c1)N(C(=O)CCN1CCOCC1)c1ccccc1S2
not listed: [8]
inactive: all other assays above

CC(C)(O)c1ccccc1
not listed: [8]
inactive: all other assays above

CC(=O)CCc1ccc(O)cc1
inactive: all assays above

NS(=O)(=O)c1cc2c(cc1Cl)NC(CSCc1ccccc1)=NS2(=O)=O
not listed: [8]
inactive: all other assays above

CC(C)N1C(=O)c2ccccc2C1=O
inactive: all assays above

CCC(C(=O)NC(N)=O)c1ccccc1 (stereo not drawn)
inactive: all assays above

CC(C)(O)Cc1ccccc1
not listed: [8]
inactive: all other assays above
